This passage reports outcome and AC50 results from PubChem BioAssay (EPA / NIEHS).

Read-out in test [1]: Interleukin-8 (IL8), CXCL8 (gene 3576)
The test can be described thus: BSK_KF3CT_IL8: BioMAP Diversity Plus: KF3CT Assay for Interleukin-8 (IL8) Biomarker Activity (AID 2284254). The conditions noted are these: primary human keratinocytes with fibroblasts. The gist of the method: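 Chemicals were added to co-cultured human keratinocytes and foreskin fibroblasts, incubated 24 h, then IL-8 was quantified by ELISA. Cytotoxicity was tracked by sulforhodamine B total-protein staining in parallel cultures.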

Read-out in test [2]: Macrophage Inflammatory Protein-1 Alpha (MIP1a), CCL3 (gene 6348)
The test can be described thus: BSK_IMphg_MIP1a: BioMAP Diversity Plus: IMphg Assay for Macrophage Inflammatory Protein-1 Alpha (MIP1a) Biomarker Activity (AID 2284255). The conditions noted are these: primary human endothelial cells with macrophages. The procedure, abridged: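 Co-culture of human venular endothelial cells and macrophages exposed to compounds for 24 h; MIP-1a measured by ELISA relative to DMSO. Cytotoxicity assessed in parallel cultures by sulforhodamine B total-protein staining at 560 nm.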

Read-out in test [3]: Plasminogen activator inhibitor-1 (PAI1), SERPINE1 (gene 5054)
The test can be described thus: BSK_MyoF_PAI1: BioMAP Diversity Plus: MyoF Assay for Plasminogen activator inhibitor-1 (PAI1) Biomarker Activity (AID 2284256).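 Also: PAI-1 read 24 h after compound addition.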 The conditions noted are these: primary human lung fibroblasts. The gist of the method:
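Primary human lung fibroblasts are dosed and incubated 24 h. PAI-1 is then measured by ELISA, while parallel cultures undergo SRB staining for overt cytotoxicity. Increases over DMSO define activity.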

Read-out in test [4]: CD69, CD69 (gene 969)
The test can be described thus: BSK_IMphg_CD69: BioMAP Diversity Plus: IMphg Assay for CD69 Biomarker Activity (AID 2284257). The conditions noted are these: primary human endothelial cells with macrophages. The gist of the method: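 Human venular endothelial cells co-cultured with macrophages; CD69 quantified by ELISA 24 h after compound addition. Activity fitted in the positive direction relative to DMSO baseline; cytotoxicity tracked in parallel cultures via SRB total-protein staining.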

Read-out in test [5]: Eotaxin 3, CCL26 (gene 10344)
The test can be described thus: BSK_BF4T_Eotaxin3: BioMAP Diversity Plus: BF4T Assay for Eotaxin 3 Biomarker Activity (AID 2284258). The conditions noted are these: primary human bronchial epithelial cells with fibroblasts. The procedure, abridged:
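Co-culture of human bronchial epithelial cells and dermal fibroblasts, exposed to chemicals for 24 h versus DMSO. Eotaxin-3 quantified by ELISA; cytotoxicity checked in parallel cultures by sulforhodamine B total-protein staining.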

Read-out in test [6]: Monocyte Chemoattractant Protein-1 (MCP1), CCL2 (gene 6347)
The test can be described thus: BSK_BF4T_MCP1: BioMAP Diversity Plus: BF4T Assay for Monocyte Chemoattractant Protein-1 (MCP1) Biomarker Activity (AID 2284259). The conditions noted are these: primary human bronchial epithelial cells with fibroblasts. The procedure, abridged:
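Co-culture of bronchial epithelial cells and dermal fibroblasts dosed with chemical; MCP-1 measured by ELISA 24 h later. Activity fitted in positive direction versus DMSO; cytotoxicity checked by SRB staining in parallel cultures.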

Read-out in test [7]: Intercellular Adhesion Molecule 1 (ICAM1), ICAM1 (gene 3383)
The test can be described thus: BSK_BF4T_ICAM1: BioMAP Diversity Plus: BF4T Assay for Intercellular Adhesion Molecule 1 (ICAM1) Biomarker Activity (AID 2284260). The conditions noted are these: primary human bronchial epithelial cells with fibroblasts. The procedure, abridged:
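Co-culture of human bronchial epithelial cells and dermal fibroblasts exposed 24 h to chemical; cell-surface ICAM-1 quantified by ELISA. Parallel SRB total-protein staining assessed cytotoxicity; activity fitted relative to DMSO.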

Read-out in test [8]: Interleukin-8 (IL8), CXCL8 (gene 3576)
The test can be described thus: BSK_MyoF_IL8: BioMAP Diversity Plus: MyoF Assay for Interleukin-8 (IL8) Biomarker Activity (AID 2284261). The conditions noted are these: primary human lung fibroblasts. The procedure, abridged:
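IL-8 levels were measured by ELISA in human lung fibroblasts harvested 24 h after compound addition. Responses were analysed as gain of signal over the DMSO baseline.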

Read-out in test [9]: CD90, THY1 (gene 7070)
The test can be described thus: BSK_BF4T_CD90: BioMAP Diversity Plus: BF4T Assay for CD90 Biomarker Activity (AID 2284262). The conditions noted are these: primary human bronchial epithelial cells with fibroblasts. The gist of the method: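 Co-culture of human bronchial epithelial cells and dermal fibroblasts, 24 h compound exposure. Cell-surface CD90 measured by ELISA relative to DMSO; parallel SRB total-protein staining for cytotoxicity.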

Read-out in test [10]: Interleukin-8 (IL8), CXCL8 (gene 3576)
The test can be described thus: BSK_BF4T_IL8: BioMAP Diversity Plus: BF4T Assay for Interleukin-8 (IL8) Biomarker Activity (AID 2284263). The conditions noted are these: primary human bronchial epithelial cells with fibroblasts. The procedure, abridged:
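Human bronchial epithelial cells with dermal fibroblasts co-culture; IL-8 measured by ELISA 24 hours after dosing, fitted vs DMSO. Cytotoxicity tracked in parallel cultures by SRB total-protein staining.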

Read-out in test [11]: Interleukin-1 alpha (IL1a), IL1A (gene 3552)
The test can be described thus: BSK_BF4T_IL1a: BioMAP Diversity Plus: BF4T Assay for Interleukin-1 alpha (IL1a) Biomarker Activity (AID 2284264). The conditions noted are these: primary human bronchial epithelial cells with fibroblasts. The gist of the method: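 Human bronchial epithelial cells co-cultured with dermal fibroblasts, dosed and read at 24 h. Secreted/surface IL-1α quantified by ELISA; gain-of-signal fitted relative to DMSO baseline. Parallel SRB total-protein staining tracked cytotoxicity.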

Read-out in test [12]: Decorin, DCN (gene 1634)
The test can be described thus: BSK_MyoF_Decorin: BioMAP Diversity Plus: MyoF Assay for Decorin Biomarker Activity (AID 2284265). The conditions noted are these: primary human lung fibroblasts. The gist of the method: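 Compound is added to lung fibroblast cultures; cells incubate 24 h; decorin is then measured by ELISA; the response is analysed upward against DMSO controls.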

Read-out in test [13]: KRT18 (gene 3875)
The test can be described thus: BSK_BF4T_Keratin818: BioMAP Diversity Plus: BF4T Assay for Keratin 818 Biomarker Activity (AID 2284266). The conditions noted are these: primary human bronchial epithelial cells with fibroblasts. The gist of the method:
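Co-culture of human bronchial epithelial cells and dermal fibroblasts, chemical exposure 24 h. Keratin 8/18 measured by ELISA; positive-direction fit vs DMSO. SRB total protein run in parallel cultures for cytotoxicity.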

Read-out in test [14]: Matrix Metallopeptidase 1 (MMP1), MMP1 (gene 4312)
The test can be described thus: BSK_MyoF_MMP1: BioMAP Diversity Plus: MyoF Assay for Matrix Metallopeptidase 1 (MMP1) Biomarker Activity (AID 2284268). The conditions noted are these: primary human lung fibroblasts. The procedure, abridged: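 Lung fibroblast cultures were dosed with test chemicals and, after 24 h, MMP1 levels were measured by ELISA; responses were referenced to DMSO and analysed for increases.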

Read-out in test [15]: TIMP metallopeptidase inhibitor 1 (TIMP1), TIMP1 (gene 7076)
The test can be described thus: BSK_MyoF_TIMP1: BioMAP Diversity Plus: MyoF Assay for TIMP metallopeptidase inhibitor 1 (TIMP1) Biomarker Activity (AID 2284269). The conditions noted are these: primary human lung fibroblasts. The gist of the method:
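ELISA read-out of TIMP-1 from primary human lung fibroblast cultures 24 h after compound dosing; gain of signal relative to DMSO vehicle baseline defines activity.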

Read-out in test [16]: Matrix Metallopeptidase 1 (MMP1), MMP1 (gene 4312)
The test can be described thus: BSK_BF4T_MMP1: BioMAP Diversity Plus: BF4T Assay for Matrix Metallopeptidase 1 (MMP1) Biomarker Activity (AID 2284270). The conditions noted are these: primary human bronchial epithelial cells with fibroblasts. The procedure, abridged: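 Co-culture of human bronchial epithelial cells and dermal fibroblasts; MMP-1 levels measured by ELISA 24 hours after chemical dosing, relative to DMSO. Cytotoxicity checked in parallel cultures by SRB total-protein staining.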

Read-out in test [17]: Matrix Metallopeptidase 3 (MMP3), MMP3 (gene 4314)
The test can be described thus: BSK_BF4T_MMP3: BioMAP Diversity Plus: BF4T Assay for Matrix Metallopeptidase 3 (MMP3) Biomarker Activity (AID 2284271). The conditions noted are these: primary human bronchial epithelial cells with fibroblasts. The gist of the method: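 Co-culture of human bronchial epithelial cells and dermal fibroblasts dosed 24 h; MMP-3 measured by ELISA, positive-direction fit versus DMSO. Cytotoxicity tracked by SRB total-protein staining (560 nm) in parallel cultures.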

Read-out in test [18]: Tissue plasminogen activator (tPA), PLAT (gene 5327)
The test can be described thus: BSK_BF4T_tPA: BioMAP Diversity Plus: BF4T Assay for Tissue plasminogen activator (tPA) Biomarker Activity (AID 2284272). The conditions noted are these: primary human bronchial epithelial cells with fibroblasts. The gist of the method: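 tPA level quantified by ELISA at 24 h post-treatment in bronchial epithelial/dermal fibroblast co-cultures, gain of signal scored against DMSO baseline. Parallel cultures stained with 0.1% SRB (560 nm) to flag overt cytotoxicity.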

Test [19] can be described thus: BSK_BF4T_SRB: Viability Assessment in the BioMAP Diversity Plus: BF4T Assay (AID 2284274). The conditions noted are these: primary human bronchial epithelial cells with fibroblasts. The procedure, abridged:
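Co-culture of human bronchial epithelial cells and dermal fibroblasts (BioMAP BF4T) exposed 24 h. Total protein by sulforhodamine B staining (0.1% SRB after 10% TCA fixation, 560 nm) in parallel cultures; fitted vs DMSO.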

Read-out in test [20]: urokinase Plasminogen Activator (uPA), PLAU (gene 5328)
The test can be described thus: BSK_BF4T_uPA: BioMAP Diversity Plus: BF4T Assay for urokinase Plasminogen Activator (uPA) Biomarker Activity (AID 2284275). The conditions noted are these: primary human bronchial epithelial cells with fibroblasts. The procedure, abridged:
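Co-culture of human bronchial epithelial cells and dermal fibroblasts; uPA quantified by ELISA 24 hours after dosing, fitted relative to DMSO. Parallel SRB total-protein staining assessed overt cytotoxicity.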

More than one record can exist for a structure, and the calls need not agree. Activity calls are given as the source filed them. The calls were made as follows: active = hit-call score of the fitted dose curve at least 0.9, where 1 is the maximum; inactive = score below 0.9.

For the compound `OCC(F)(F)C(F)(F)C(F)(F)C(F)(F)C(F)(F)C(F)(F)C(F)(F)C(F)(F)C(F)(F)C(F)(F)C(F)(F)F`, the result in test [1], in test [2], in [3], in test [4], in test [5] and in test [6] was inactive. In addition, the result in [7], in [8], in test [9], in test [10], in [11] and in [12] was inactive. Besides, the result in test [13], in test [14], in test [15], in test [16], in test [17] and in [18] was inactive. Besides, the result in test [19] and in test [20] was inactive.
Usually AC50 stands for the concentration giving half of the maximal activity seen. Turning to `O=C(O)CCC(F)(F)C(F)(F)C(F)(F)C(F)(F)C(F)(F)F`, the result in test [1], in test [2], in [3], in test [4], in test [5] and in test [6] was inactive. The result in test [7], in test [8], in [9], in [10], in test [11] and in [12] was inactive. Moreover, the outcome in [13], in test [14], in test [15], in [16], in test [17] and in test [18] was inactive. Also, the outcome in test [19] and in test [20] was inactive. Moreover, in test [2], the AC50 is 835 nM (active).
